For eight compounds, Potency, outcome and activity change, positive = activation results are on record in PubChem BioAssay (Tox21).

Where “and” joins values, the source holds several entries; their conditions need not be identical. Equal entries are not always repeated. Results filed as inconclusive are left out. Some compounds were tested as several samples or in several runs, with calls that do not always agree. Calls of active or inactive are those of the source. Unless noted, calls follow the shape of the dose curve; as a rule, active = well fitted curve in the direction sought with a large enough effect in the repeat runs; inconclusive = weak or mixed curves; inactive = no such curve, though single readings can be large; an effect the other way counts as inactive or inconclusive.

In experiment [1] the target is Luciferin 4-monooxygenase (Photinus pyralis) (UniProt P08659). Description: qHTS assay to identify small molecule inhibitors of firefly luciferase (AID 1224835). Also: nearly all actives have a fitted effect of over 25% in size. Also: potency is read from the fitted curve at half-maximal effect. The essentials:
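Biochemical qHTS: compounds run as interplate titrations against purified firefly enzyme, with D-luciferin and ATP each at its KM concentration. Light output recorded by CCD imaging.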
On the technique in general: In qHTS, concentration-response curves come from the screen itself.

Experiment [2] in a line: qHTS assay to identify small molecule agonists of the constitutive androstane receptor (CAR) signaling pathway - cell viability counter screen (AID 1224836). Also: % is scaled to controls: 0 for no effect and ±100 for the full control effect; nearly all actives have a fitted effect of over 45% in size. In short, it runs like this: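 Viability read-out: CellTiter-Fluor fluorescence after 23 h compound exposure at 37 C/5% CO2 in double-stable HepG2-CYP2B6-hCAR cells, with PK11195 present at 0.75 uM final; compounds tested in 15-point titration.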

A short description of experiment [3]: qHTS assay to identify small molecule antagonists of the constitutive androstane receptor (CAR) signaling pathway - cell viability counter screen (AID 1224837). Also: nearly all actives have a fitted effect of over 45% in size. Also: potency is read from the fitted curve at half-maximal effect. In short, it runs like this: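 Multiplexed cytotoxicity read-out for the CAR antagonist screen: double-stable HepG2-CYP2B6-hCAR cells co-treated with 50 nM CITCO (final) and compound over 15 concentrations, incubated 23 hr, then assessed by CellTiter-Fluor fluorescence.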

Experiment [4] can be described thus: qHTS assay to identify small molecule agonists of the hypoxia (HIF-1) signaling pathway - cell viability counter screen (AID 1224844; calls by dose curve; also: nearly all actives have a fitted effect of over 50% in size; also: potency is read from the fitted curve at half-maximal effect). In short, it runs like this: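 Tox21 10K compounds were added to HRE-bla ME-180 cells (0.5% dialyzed FBS) and incubated 17 hrs at 37C; ATP-based CellTiter-Glo luminescence then reported cell viability in the same wells.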
Experiment [5] can be described thus: qHTS assay to identify small molecule agonists of H2AX - cell viability counter screen (AID 1224847; calls by dose curve; also: nearly all actives have a fitted effect of over 30% in size; also: potency is read from the fitted curve at half-maximal effect). In short, it runs like this: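 CHO-K1 wt, 1000 cells/well, o/n 37C; cpds 15 conc, 3 h 37C, 0.76% DMSO; CellTiter-Glo, 30 min RT, luminescence.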
A short description of experiment [6]: qHTS RealTime-Glo MT Cell Viability Assay in HepG2 cells - 24 hour (AID 1224867). Also: nearly all actives have a fitted effect of over 50% in size. Also: potency is read from the fitted curve at half-maximal effect. The essentials:
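Real-time, nonlytic viability: 600 HepG2 cells/well mixed with NanoLuc enzyme plus prosubstrate; 5 h settle, compound (DMSO) added by pintool; luminescence monitored over 40 h at 37 C.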

Experiment [7] is described as follows: qHTS RealTime-Glo MT Cell Viability Assay in HEK293 cells - 32 hour (AID 1224868). Also: nearly all actives have a fitted effect of over 50% in size. Also: potency is read from the fitted curve at half-maximal effect. In short, it runs like this:
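Cells + reagent dispensed (600 cells/well, HEK293) → 5 h at 37 C/5% CO2 → 23 nL compound in DMSO pinned → 40 h at 37 C → luminescence read at 0, 8, 16, 24, 32, 40 h.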

A short description of experiment [8]: A CellTox Green Cytotoxicity Assay to monitor cytotoxicity in HEK293 cells - 0 hour (AID 1224869). Also: % is scaled to controls: 0 for no effect and ±100 for the full control effect; nearly all actives have a fitted effect of over 50% in size. In short, it runs like this:
(§1)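 Cytotoxicity was tracked continuously in HEK293 cells by a DNA-binding dye excluded from viable cells. Compounds were transferred in DMSO 5 h after seeding; fluorescence was recorded at intervals up to 40 h.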

The nature of experiment [9]: qHTS RealTime-Glo MT Cell Viability Assay in HepG2 cells - 40 hour (AID 1224870). Also: nearly all actives have a fitted effect of over 50% in size. Also: potency is read from the fitted curve at half-maximal effect. In short, it runs like this:
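HepG2 cells (600/well) mixed with RealTime-Glo MT reagent, settled 5 h at 37 C/5% CO2 before compound addition. Nonlytic NanoLuc luminescence from viable-cell prosubstrate reduction read repeatedly during 40 h treatment at 37 C.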

Experiment [10] is described as follows: A CellTox Green Cytotoxicity Assay to monitor cytotoxicity in HEK293 cells - 40 hour (AID 1224871). Also: nearly all actives have a fitted effect of over 45% in size. Also: potency is read from the fitted curve at half-maximal effect. In short, it runs like this:
as §1

Experiment [11] deals with Nuclear receptor subfamily 1 group I member 3 (Homo sapiens) (UniProt Q14994). Description: qHTS assay to identify small molecule agonists of the constitutive androstane receptor (CAR) signaling pathway (AID 1224839). Also: nearly all actives have a fitted effect of over 15% in size. Also: potency is read from the fitted curve at half-maximal effect.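 As to activation: HepG2 cells stably carrying human CAR and a CYP2B6 luciferase reporter; % is scaled to controls: 0 for no effect and ±100 for the full control effect.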 In short, it runs like this: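 Luminescence read-out (ONE-Glo, 30 min, room temperature) from double-stable HepG2-CYP2B6-hCAR cells exposed 24 h to 15-point compound series in presence of 0.75 uM PK11195 final.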

Experiment [12] can be described thus: qHTS assay to identify small molecule antagonists of the estrogen related receptor signaling pathway with the pleiotropic PPARgamma coactivator (PGC) from Tox21 10K library - cell viability counter screen (AID 1224840; active = well fitted cell-killing curve with a large enough effect in the repeat runs, not every such curve was filed as active; also: nearly all actives have a fitted effect of over 40% in size; also: potency is read from the fitted curve at half-maximal effect). The essentials:
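Step one, plate 2,000 PGC/ERR cells per well; step two, incubate 6 h at 37 C/5% CO2; step three, pin-transfer compounds; step four, incubate 17.5 h; step five, add CellTiter-Fluor and read fluorescence after 30 min.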

Experiment [13] concerns the target Thyrotropin receptor (Homo sapiens) (UniProt P16473). In words: qHTS assay to identify small molecule agonists of the thyroid stimulating hormone receptor (TSHR) signaling pathway (AID 1224843; calls by dose curve; also: nearly all actives have a fitted effect of over 45% in size; also: potency is read from the fitted curve at half-maximal effect; as to activation: % is scaled to controls: 0 for no effect and ±100 for the full control effect). The essentials: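 TSHR-HEK293 cells in agonist mode, 30 min room-temperature step, then cAMP measured by competitive HTRF (cAMP-d2 with anti-cAMP cryptate) after 1 h at room temperature. Tested at 15 concentrations in triplicate.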

Experiment [14] can be described thus: qHTS assay to identify small molecule agonists of H2AX (AID 1224845; active = well fitted activation curve with a large enough effect in the signal ratio in the repeat runs, not every such curve was filed as active; the % refers to the signal ratio; also: % is scaled to controls: 0 for no effect and ±100 for the full control effect). The essentials:
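Wild-type CHO-K1 cells, plated overnight, exposed 3hr at 37C to 15 concentrations (0.76% DMSO final). Lysed, then HTRF anti-pH2AX (S139) cryptate and anti-H2AX-d2 antibodies, 24 hr room temperature; 665/620 nm emission read.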

Experiment [15] in a line: qHTS assay to identify small molecule agonists of the hypoxia (HIF-1) signaling pathway (AID 1224846; active = well fitted activation curve with a large enough effect in the signal ratio in the repeat runs, not every such curve was filed as active; the % refers to the signal ratio; also: % is scaled to controls: 0 for no effect and ±100 for the full control effect). The essentials: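 Steps: seed ME-180 HRE-bla cells (2,000/well, 0.5% dialyzed FBS); incubate 5 hrs at 37C; pin-transfer compounds or DMSO; incubate 17 hrs; add LiveBLAzer B/G substrate CCF4-AM; measure reporter activation by FRET.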
Experiment [16] in a line: qHTS assay to identify small molecule antagonists of the estrogen related receptor (ERR) signaling pathway from Tox21 library (AID 1224848). The essentials:
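ERR reporter cell line (from NTP) seeded 2,000 cells/well, rested 6 h at 37 C/5% CO2, then pin-dosed with compounds in DMSO. After 18 h at 37 C, ONE-Glo added; luminescence read after 30 min at room temperature.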

The nature of experiment [17]: qHTS assay to identify small molecule agonists of the estrogen related receptor (ERR) signaling pathway from Tox21 library (AID 1224849; calls by dose curve; also: % is scaled to controls: 0 for no effect and ±100 for the full control effect; nearly all actives have a fitted effect of over 15% in size). The conditions noted are these: ERR reporter cell line, ONE-Glo luciferase, 18 h. In short, it runs like this:
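Agonist signal is luciferase luminescence from an ERR reporter cell line treated 18 h at 37 C with DMSO-dissolved compounds, read 30 min after ONE-Glo addition at room temperature.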

In experiment [18] the target is Nuclear receptor subfamily 1 group I member 3 (Homo sapiens) (UniProt Q14994). In words: qHTS assay to identify small molecule antagonists of the constitutive androstane receptor (CAR) signaling pathway (AID 1224838). Also: nearly all actives have a fitted effect of over 40% in size. Also: potency is read from the fitted curve at half-maximal effect. The essentials:
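Compounds were titrated across 15 concentrations onto HepG2 cells double-stably expressing hCAR and a CYP2B6-2.2kb reporter, together with 50 nM CITCO (final). After 24 h at 37 C, luciferase activity was measured by luminescence.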

Experiment [19] in a line: qHTS assay to identify small molecule agonists of the estrogen related receptor signaling pathway with the pleiotropic PPARgamma coactivator (PGC) from Tox21 10K library (AID 1224842). Also: % is scaled to controls: 0 for no effect and ±100 for the full control effect; nearly all actives have a fitted effect of over 15% in size. The essentials:
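PGC/ERR reporter cell line, 2,000 cells per well, incubated 6 h at 37 C before 23 nL compound in DMSO was added. After 18 h at 37 C, One-Glo luminescence read following 30 min at room temperature.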

Experiment [20] can be described thus: qHTS assay to identify small molecule antagonists of the estrogen related receptor signaling pathway with the pleiotropic PPARgamma coactivator (PGC) from Tox21 10K library (AID 1224841; call rule not given here). In short, it runs like this: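 Antagonism in this quantitative HTS is taken from loss of luciferase signal in PGC/ERR cells. Cells (2,000/well) are treated with compounds in DMSO after a 6 h settling period and read by One-Glo luminescence after 18 h.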

Where [21] appears, read: at 92.4 µM (top of the series) unless noted.

Sequence of Thyrotropin receptor (Homo sapiens) (P16473 whole entry, looked up): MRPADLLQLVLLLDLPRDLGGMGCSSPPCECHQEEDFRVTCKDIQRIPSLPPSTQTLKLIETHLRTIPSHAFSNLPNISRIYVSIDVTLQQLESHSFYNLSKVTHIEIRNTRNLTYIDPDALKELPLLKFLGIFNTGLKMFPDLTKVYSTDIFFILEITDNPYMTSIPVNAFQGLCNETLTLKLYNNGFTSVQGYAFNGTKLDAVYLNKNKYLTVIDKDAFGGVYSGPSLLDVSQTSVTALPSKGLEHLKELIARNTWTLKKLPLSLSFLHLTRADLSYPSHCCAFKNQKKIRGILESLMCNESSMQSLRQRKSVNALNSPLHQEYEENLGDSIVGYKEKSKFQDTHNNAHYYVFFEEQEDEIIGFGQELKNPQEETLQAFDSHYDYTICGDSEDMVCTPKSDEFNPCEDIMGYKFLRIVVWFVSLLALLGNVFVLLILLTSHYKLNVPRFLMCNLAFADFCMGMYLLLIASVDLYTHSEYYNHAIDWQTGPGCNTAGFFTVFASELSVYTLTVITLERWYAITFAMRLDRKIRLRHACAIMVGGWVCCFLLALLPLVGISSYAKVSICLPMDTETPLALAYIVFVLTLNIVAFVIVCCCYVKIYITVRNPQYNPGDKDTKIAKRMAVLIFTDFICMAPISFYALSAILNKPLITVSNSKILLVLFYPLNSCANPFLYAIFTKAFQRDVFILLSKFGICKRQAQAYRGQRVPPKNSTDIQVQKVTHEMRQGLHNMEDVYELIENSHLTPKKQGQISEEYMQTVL
Sequence of Nuclear receptor subfamily 1 group I member 3 (Homo sapiens) (Q14994 whole entry, looked up): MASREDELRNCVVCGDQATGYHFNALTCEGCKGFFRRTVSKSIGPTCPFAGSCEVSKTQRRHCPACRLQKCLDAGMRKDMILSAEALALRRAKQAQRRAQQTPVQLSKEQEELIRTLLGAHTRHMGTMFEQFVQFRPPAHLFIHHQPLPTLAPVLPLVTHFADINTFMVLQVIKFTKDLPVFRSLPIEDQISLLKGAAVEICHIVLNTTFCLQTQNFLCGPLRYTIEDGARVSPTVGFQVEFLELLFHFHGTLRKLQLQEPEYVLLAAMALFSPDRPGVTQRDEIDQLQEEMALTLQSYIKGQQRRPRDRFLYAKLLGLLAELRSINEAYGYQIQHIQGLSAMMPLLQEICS
Sequence of Luciferin 4-monooxygenase (Photinus pyralis) (P08659 whole entry, looked up): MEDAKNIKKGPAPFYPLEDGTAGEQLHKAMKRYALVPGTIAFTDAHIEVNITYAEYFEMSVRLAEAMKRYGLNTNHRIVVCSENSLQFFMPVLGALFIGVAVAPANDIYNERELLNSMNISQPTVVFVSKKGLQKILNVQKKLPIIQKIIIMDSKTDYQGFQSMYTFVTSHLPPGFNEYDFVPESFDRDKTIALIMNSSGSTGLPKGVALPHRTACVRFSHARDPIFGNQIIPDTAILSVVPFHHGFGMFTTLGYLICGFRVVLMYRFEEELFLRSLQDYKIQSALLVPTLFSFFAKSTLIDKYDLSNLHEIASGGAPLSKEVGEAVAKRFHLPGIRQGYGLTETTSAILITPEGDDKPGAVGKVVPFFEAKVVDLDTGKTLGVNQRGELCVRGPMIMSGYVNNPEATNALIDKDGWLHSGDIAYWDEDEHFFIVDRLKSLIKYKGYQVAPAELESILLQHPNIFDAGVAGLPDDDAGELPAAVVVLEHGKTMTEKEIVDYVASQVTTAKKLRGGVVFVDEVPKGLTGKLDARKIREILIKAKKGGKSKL

As for `CC(=O)Nc1ccc(O)cc1`, the Potency result in experiment [1], in experiment [2], in experiment [3], in experiment [4], in experiment [5] and in [6] was “inactive” throughout. Further, the Potency result in experiment [7], in experiment [8], in experiment [9] and in experiment [10] was “inactive” each time.

Take `CCN(CC)CCCN(c1ccccc1)C1Cc2ccccc2C1`: the Potency entry in experiment [1], in [3], in [11], in experiment [12], in experiment [13] and in experiment [14] was “inactive” each time. For the same compound, the Potency entry in [5], in experiment [6], in experiment [8] and in [9] was “inactive” in each case. In addition, the Potency in experiment [4] was 23.9 µM (active). The outcome in experiment [15] was inactive.

In the case of `Clc1ccc(C(Cn2ccnc2)OCc2c(Cl)cccc2Cl)c(Cl)c1` (stereo unspecified), the Potency entry in experiment [1], in experiment [2], in experiment [8] and in experiment [9] was “inactive” throughout. Also, the Potency in experiment [4] is 23.9 µM (active); in experiment [16], 26.6 µM (active); in [7] it was 16.9 µM (active). In addition, the activity change, positive = activation in [17] (setting [21]) is -58.8% [at 42.5 µM] (inactive).

Take `CN(C)c1ccc(N=Nc2ccccc2C(=O)O)cc1`: the results for the Potency in experiment [1], in [11] and in [12] were 3.17 µM (active), 10.9 µM (active) and 27.3 µM (active), respectively. The Potency entry in experiment [18], in experiment [7] and in experiment [8] was “inactive” in each case.

Regarding `CCOC(=O)N1CCC(=C2c3ccc(Cl)cc3CCc3cccnc32)CC1`, the Potency result in [1], in experiment [2], in experiment [18] and in [8] was “inactive” in each case. Besides, the Potency in experiment [12] was 30.6 µM (active); in [4], 54.9 µM (active) and inactive; in experiment [16] it was 30.6 µM (active) and 26.6 µM (active); in experiment [7], 15.5 µM (active) and 16.9 µM (active); in [10] it was 43.6 µM (active). Also, the results for the activity change, positive = activation in experiment [17] (at 42.5 µM (top of the series)) and in [17] (at 92.4 µM (top of the series)) were -46% (inactive) and -60.8% (inactive), respectively.

In the case of `CC(=O)OC(OC(C)=O)c1ccc([N+](=O)[O-])o1`, the Potency entry in [1], in [11], in [19] and in experiment [8] was “inactive” in each case. The Potency in [3] was 62.2 µM (active); in [18] it was 55.4 µM (active); in experiment [13], 27.8 µM (active); in experiment [7], 44.4 µM (active). The activity change, positive = activation in experiment [17] (setting [21]) was -81.4% (inactive).

On to `O=C(Nc1ccc(Cl)c(Cl)c1)c1cc(Cl)cc(Cl)c1O`, for which the Potency is 3.99 µM (active) in experiment [1]; 7.7 µM (active) in [3]; 19.5 µM (active) in experiment [4]; 10.1 µM (active) in [5]; 1.09 µM (active) in [16]; 4.9 µM (active) in [7]. The Potency was 12.3 µM (active) in experiment [9] and 49 µM (active) in experiment [10]. The Potency result in experiment [19], in experiment [14] and in experiment [8] was “inactive” each time. In experiment [17] (setting [21]), the activity change, positive = activation was -15.1% (inactive).

For `NC1(c2ccc(-c3nc4ccn5c(=O)[nH]nc5c4cc3-c3ccccc3)cc2)CCC1`, the Potency entry in experiment [1], in [11], in experiment [19] and in experiment [13] was “inactive” each time. In addition, the Potency in [18] is 11.9 µM (active); in experiment [12], 15 µM (active); in experiment [20], 3.35 µM (active); in [4] it was 2.13 µM (active); in [16], 3.35 µM (active); in [6] it was 23.9 µM (active). Moreover, the Potency is 1.9 µM (active) in experiment [7] and 26.8 µM (active) in experiment [10]. For the same compound, the activity change, positive = activation in experiment [17] (setting [21]) was -52.3% [at 42.5 µM] (inactive).
